Cycloheximide cs = affects cycloheximide protein synthesis inhibition readout, counter-screen | cell reporter, cycloheximide protein synthesis inhibition counterscreen | max response, % | 12% of 300,000 active | AID 2314; in the data active means max response mostly above about 13%, no sharp cut-off; inactive means mostly below about 14%; further: read at 38.3 µM for the half of the compounds with a filed dose; 0% is about no effect
Pf growth 48h = inhibits P. falciparum growth in the first generation, 48 h; P. falciparum luciferase growth in erythrocytes, 48 h; Potency, µM (highest dose often 28.7 µM), without a hit: at the top dose activity change, negative = inhibition, hits mostly inhibitors; 5.9% of 310,000 active; active means well fitted inhibition curve with a large enough effect; inconclusive means small, poorly fitted or top-dose-only effect, or another doubt; inactive means no such curve, though single readings can be large or run the other way; further: potency means the concentration at half of the fitted maximal effect; on the % scale 0 is the no-effect control and ±100 the full control effect
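Erythrocytes infected with P. falciparum carrying an integrated firefly luciferase reporter (2% hematocrit, 0.1% parasitemia final) were exposed to compounds in RPMI 1640 with 0.5% Albumax at 37 C, 5% CO2. Growth inhibition was scored as reduced luminescence.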
Shiga toxin inh = inhibitors of Shiga toxin in Vero cells. Vero cells, Shiga toxin protein synthesis inhibition reporter. inhibition, % at 38.7 µM. 9.2% of 290,000 active. AID 2315; in the data active means inhibition mostly above about 28%, no sharp cut-off; inactive means mostly below about 43%; further: 0% is about no effect
SARS PLP yeast = inhibitors of SARS-CoV papain-like protease in yeast; S. cerevisiae expressing SARS-CoV PLpro, growth rescue; Potency, µM (doses to about 32.9 µM), without a hit: at the highest dose activity, positive = growth rescue, most hits filed as activators; 0.19% of 330,000 active; AID 485353; further: potency means the concentration at half of the fitted maximal effect; 0% is about no effect; nearly all actives have a fitted effect of over 55% in size
NS1 function inh = blocks influenza NS1 protein function; AID 2326; Potency, µM (highest dose often 46.1 µM), without a hit: at the top dose activity, positive = more growth; 0.4% of 270,000 active; further: potency means the concentration at half of the fitted maximal effect; actives are rising curves; nearly all actives have a fitted effect of over 50% in size
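Read-out: OD600 growth recovery of NS1-expressing budding yeast. Cells grown overnight at 30C in -URA glucose medium, washed, resuspended and diluted 1:100 in 2% galactose assay medium, pH 6.0. Same strain lacking NS1 served as positive control.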
Pf growth 96h = inhibits malaria parasite growth, 96 h. P. falciparum luciferase reporter growth, 96 h. Potency, µM (highest dose often 28.7 µM), for inactives: top-dose activity change, negative = inhibition, actives largely listed as inhibitors. 6.9% of 320,000 active. AID 504834; active means well fitted inhibition curve with a large enough effect; inconclusive means small, poorly fitted or top-dose-only effect, or another doubt; inactive means no such curve, though single readings can be large or run the other way; further: potency means the concentration at half of the fitted maximal effect; on the % scale 0 is the no-effect control and ±100 the full control effect
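Delayed-death screen, second-generation endpoint: infected erythrocytes, 2% hematocrit, 0.05% parasitemia final; 96 hours at 37 C, 5% CO2; luciferase detection reagent; luminescence decrease equals reduced growth.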
An asterisk follows results filed as active; ? = inconclusive; . = not tested or not shown. Rows were chosen to be rich in hits. Some 21% of all compounds tested hit in one or more screens of this group. Unless noted, the call rests on the fitted dose curve.

SMILES	Cycloheximide cs	Pf growth 48h	Shiga toxin inh	SARS PLP yeast	NS1 function inh	Pf growth 96h
O=C(Nc1ccc(C(=O)N2CCOCC2)cc1)Nc1ccc(Cl)cc1Cl	4.6	-22.2%	-11.2	-0.6%	2.1%	-1.1%
O=C(O)Cn1cc(C(=O)c2cccs2)c2ccccc21	-2.9	4.7%	17.4	-9.3%	3.3%	-25.3%
C=C(CC)C(=O)c1ccc(OCC(=O)O)c(Cl)c1Cl	-2.8	?	-6.5	-37.1%	-56.2%	14.7µM*
COC(=O)c1ccc(C(=O)OC)c(NC(=O)CN2CCN(c3ccccc3OC)CC2)c1	6.2	13.1µM*	-5.4	5.4%	-25.3%	-19.1%
C=CCN(c1ccccc1OC)S(=O)(=O)c1cccc(C(=O)OCC(=O)N2CCOCC2)c1	.	.	.	2.7%	.	.
Cc1nc(-c2ccc(F)cc2)c(CC(=O)N(C)CC(=O)Nc2ccccc2Br)s1	.	13.1µM*	.	-5.3%	.	?
O=C(NCC1CC1)c1ccc(Nc2nc3ccc(Br)cc3[nH]2)cc1	-1.9	?	-38.3	-1.1%	4.3%	11.7µM*
CCOc1ccc(S(=O)(=O)N(C)c2ccc(OCC(=O)Nc3nccs3)cc2)cc1	5.9	1.85µM*	11.7	0.1%	.	?
COc1ccc(C(=O)n2nc(C)c(Br)c2C)cc1	9.4	?	32.2	6.3%	2.1%	0.465µM*
Cc1ccc([N+](=O)[O-])cc1NC(=O)CNC1CCCCC1	-2.2	11.7µM*	-0.5	-1.7%	18.2%	-12.4%
Cc1cc(-c2ccccc2)cc(C)[n+]1Cc1ccccc1	.	0.738µM*	.	1.4%	.	0.37µM*
CCCN(CC(=O)Nc1cc(Cl)cc(Cl)c1)CC(=O)Nc1ccc(F)c(F)c1F	0.3	?	-8.0	-55.1%	-9.4%	9.28µM*
Cc1nc(CSc2nsc(/C=C/N(C)C)c2C#N)cs1	28.7*	?	102.6*	-2.3%	.	9.28µM*
COc1ccc(OC)c(NC(=O)c2cc3oc4ccccc4c3cc2O)c1	-2.6	4.15µM*	-8.0	0.4%	4.5%	?
COc1cccc(-c2nnc(NC(=O)c3ccccc3Br)o2)c1	35.3*	78.0%	65.9*	-7.5%	-72.5%	126.3%
Cc1[nH][nH]c(=O)c1C	.	-1.4%	.	-0.2%	.	23.2%
COc1ccc(S(=O)(=O)Nc2nc3c(s2)CCCC3)cc1	25.3	?	30.0	2.2%	.	?
O=C(NC(=S)Nc1ccc(CN2CCOCC2)cc1)c1ccc2c(c1)OCCO2	30.9*	-18.8%	87.8*	-6.8%	4.4%	-19.0%
O=C(CCNC(=O)C1CCN(S(=O)(=O)c2ccc(F)cc2)CC1)NCCc1ccc(Cl)cc1	-2.1	20.7%	6.8	0.9%	-6.2%	?
COc1ccc(OCC(=O)N/N=c2\oc3c(OC)cccc3cc2C(N)=O)cc1	-3.2	5.3%	8.2	-4.4%	-10.2%	0.0%
CCC1CCCCN1CC(=O)c1ccc(OC(F)F)cc1 (stereo unspecified)	3.1	?	-2.1	6.5%	-2.5%	?
O=C(Cc1ccc(S(=O)(=O)N2CCOCC2)s1)NC1CCCCC1	.	?	.	-1.4%	.	?
ON(CCc1ccccn1)Cc1ccccc1	.	.	.	.	-1.7%	.
COc1cccc(NC2c3ccccc3C(=O)N2Cc2ccccc2Cl)c1 (stereo unspecified)	-1.2	?	-17.9	-12.1%	-67.3%	?
Cc1c(Cc2ccc3c(c2)OCO3)sc(NC(=O)c2ccc3ccccc3c2)c1C(N)=O	-1.1	13.1%	-13.5	11.2%	10.8%	21.8%
SMILES	Cycloheximide cs	Pf growth 48h	Shiga toxin inh	SARS PLP yeast	NS1 function inh	Pf growth 96h
CC(C)=CCC[C@](C)(O)C1CC[C@]2(C)[C@@H]1CC[C@@H]1[C@@]3(C)CCC(=O)C(C)(C)[C@@H]3CC[C@]12C (stereo partly specified)	-6.2	.	-4.1	.	.	.
Cc1ccc(CCN2CC(C(=O)NCCCN3CCCCC3)CC2=O)cc1 (stereo unspecified)	0.9	0.0%	-1.0	1.4%	-5.2%	7.38µM*
CC1CC(C)CN(CC(O)COCCOc2ccc(Br)cc2)C1 (stereo unspecified)	4.9	9.28µM*	-5.5	-8.4%	6.9%	?
O=C(Nc1ccc(N2CCN(c3ccc(C(F)(F)F)cn3)CC2)nc1)c1cccs1	4.0	?	4.8	-0.6%	2.6%	?
CCOC(=O)C1=C(CNCCc2ccc(Cl)cc2)NC(=O)NC1c1ccc2c(c1)OCO2 (stereo unspecified)	-1.8	7.38µM*	-8.5	-1.7%	?	.
COc1ccccc1OCc1cc(C(=O)N2CCCC(OCc3cccnc3)C2)no1 (stereo unspecified)	58.3*	1.6%	95.5*	.	-14.0%	11.7µM*
CCC(=O)N1CCc2cc(S(=O)(=O)NC(Cc3ccccc3)C(=O)O)ccc21 (stereo unspecified)	-2.4	24.0%	3.5	0.9%	6.5%	39.7%
CCCCS(=O)(=O)N1CCCC(C(=O)Nc2ccc3c(c2)CCC3)C1 (stereo unspecified)	-2.3	17.0%	-3.0	4.3%	-10.1%	-26.2%
COc1cccc(-c2nnc(NC(=O)c3ccc(Cl)s3)o2)c1	4.8	?	-1.6	-28.7%	-83.7%	11.7µM*
O=C(COC(=O)Cc1ccc(S(=O)(=O)N2CCOCC2)s1)NCc1ccc(Cl)cc1	-2.4	.	-10.2	5.0%	0.2%	-9.9%
Cc1cc(C)c2nc(-n3nc(C)cc3N)cc(C)c2c1	25.7*	204.5%	108.1*	0.2%	21.9%	99.5%
Cc1nc2ccc(NC(=O)c3cnc(Cl)c(Cl)c3)cc2s1	17.7*	60.4%	71.0*	-12.2%	-8.6%	47.8%
CCCCCC/C=N/Nc1nnc(Cc2ccccc2)c(=O)[nH]1	-3.8	.	18.0	1.9%	4.5%	18.6%
COc1ccc(-n2c(C)c(C(C)=O)c(C(C)=O)c2C)cc1	-5.5	-7.7%	-18.4	7.9%	0.8%	.
Oc1[nH]c2ccccc2c1N=Nc1ccc(C(F)(F)F)cn1	17.6*	68.8%	17.4	-4.4%	-0.8%	112.6%
Nc1ccccc1C(=O)N1CCc2ccccc21	25.9*	28.7%	68.8*	1.6%	-9.6%	?
CCc1ccc2[nH]c(C(=O)Nc3ccc(Br)c(C)n3)cc2c1	31.7*	122.7%	136.6*	1.1%	1.3%	120.6%
CC1CCCN(S(=O)(=O)c2ccc(NC(=O)Cc3ccc(S(=O)(=O)N4CCOCC4)s3)cc2)C1 (stereo unspecified)	.	?	.	.	.	7.38µM*
CC(=O)c1cnc2c(-c3ccccc3)cnn2c1C	18.5*	45.8%	27.3	6.3%	-14.3%	79.5%
CC(C)Cn1cc(Cl)c(=O)n(CC(C)C)c1=O	4.1	28.1%	-6.8	0.2%	-2.1%	57.7%
O=[N+]([O-])c1cc([As](=O)(O)c2ccc(O)c([N+](=O)[O-])c2)ccc1O	4.6	4.65µM*	-7.6	-1.1%	2.2%	2.94µM*
Cc1ccc(S(=O)(=O)N(CCC(=O)O)c2ccccc2)cc1	-2.7	21.4%	-6.4	22.9%	-10.9%	-5.3%
CCCCNC(=S)N1CCn2cccc2C1c1ccc(F)cc1 (stereo unspecified)	9.9	?	-6.0	-9.8%	.	?
